PubChem BioAssay (NCI)
This is part of a sample that, as a whole, favours compounds with a hit. Of some 79,000 tested, about 15% had one in any assay. The source made the active and inactive calls. Cut-off read from the data, not from the text of the source: active = growth inhibition above about 70%; inactive = the rest.

What was measured:
[1] = NCI Yeast Anticancer Drug Screen. Data for the wt1 strain (AID 149);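 note: 0% = growth of vehicle-treated wt1 cultures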; conditions: S. cerevisiae wt1 strain (SPY 50644) growth inhibition, hits give high values
In short: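 Each compound is tested on wt1 yeast and the loss of growth versus vehicle gives the inhibition value.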

[2] = NCI Yeast Anticancer Drug Screen. Data for the rad50EPP+ strain (AID 151);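 note: 0% = growth of vehicle-treated control cultures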; conditions: S. cerevisiae rad50 mutant strain, hits give high values
In short: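 Growth inhibition read against vehicle controls in rad50EPP+ yeast, a strain altered in DNA damage repair, after compound exposure.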

[3] = NCI Yeast Anticancer Drug Screen. Data for the mgt1 strain (AID 153); conditions: S. cerevisiae mgt1 mutant growth inhibition, hits give high values
In short: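 mgt1 yeast grown with test compound; read-out is growth inhibition versus vehicle-treated cultures.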

[4] = NCI Yeast Anticancer Drug Screen. Data for the rad50 strain (AID 155);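 note: 0% = growth of vehicle-only cultures of the same strain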; conditions: S. cerevisiae rad50 strain growth inhibition, hits give high values
In short: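 Vehicle-treated cultures provide the reference for the growth inhibition reported for compound-exposed, repair-deficient yeast.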

[5] = NCI Yeast Anticancer Drug Screen. Data for the mec2-1 strain (AID 157); conditions: S. cerevisiae mec2-1 strain, hits give high values
In short: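 Yeast mec2-1 mutant treated with compound. Readout: growth inhibition vs vehicle controls.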

[6] = NCI Yeast Anticancer Drug Screen. Data for the rad14 strain (AID 159);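 note: 0% = growth of vehicle-treated control cultures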; conditions: S. cerevisiae rad14 strain growth inhibition, hits give high values
In short: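 Inhibition of growth is reported for a repair-deficient yeast mutant following compound treatment, calculated relative to cultures that received vehicle.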

[7] = NCI Yeast Anticancer Drug Screen. Data for the sgs1 mgt1 strain (AID 161);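 note: 0% = growth of cultures given vehicle only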; conditions: S. cerevisiae sgs1 mgt1 strain, hits give high values
In short: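 Inhibition of yeast growth, normalised to vehicle-treated controls, is reported for a strain bearing genetic alterations in DNA damage repair.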

[8] = NCI Yeast Anticancer Drug Screen. Data for the CLN2oe strain (AID 163);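 note: 0% = growth of vehicle-only control cultures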; conditions: S. cerevisiae CLN2oe strain, hits give high values
In short: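 Read-out: yeast growth inhibition, expressed relative to vehicle-only controls. The strain bears an engineered cell-cycle alteration.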

[9] = NCI Yeast Anticancer Drug Screen. Data for the cln2 rad14 strain (AID 165);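 note: 0% = growth equal to vehicle treated cultures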; conditions: S. cerevisiae cln2 rad14 strain, hits give high values
In short: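 cln2 rad14 yeast strain; compound exposure; growth inhibition read vs vehicle controls.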

[10] = NCI Yeast Anticancer Drug Screen. Data for the bub3 strain (AID 167); conditions: S. cerevisiae bub3 mutant strain, hits give high values
In short: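 Mutant yeast screening strain plus compound; vehicle-treated cultures serve as the 0% inhibition reference.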

[11] = NCI Yeast Anticancer Drug Screen. Data for the wt2 strain (AID 169); conditions: S. cerevisiae wt2 strain growth inhibition, hits give high values
In short: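 Read-out: growth inhibition versus vehicle-treated control cultures after compound exposure of the yeast strain.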

[12] = NCI Yeast Anticancer Drug Screen. Data for the mlh1 strain (AID 171);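 note: 0% = growth of vehicle-treated control cultures of the same strain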; conditions: S. cerevisiae mlh1 strain growth inhibition, hits give high values
In short: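 Read-out: growth inhibition versus vehicle controls. Strain: engineered yeast with a defined DNA repair or cell cycle defect, compound-treated.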

[13] = NCI Yeast Anticancer Drug Screen. Data for the sgs1 strain (AID 173);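 note: 0% = growth of vehicle-only control cultures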; conditions: S. cerevisiae sgs1 mutant, hits give high values
In short: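 Read-out: yeast growth inhibition relative to vehicle controls, following compound exposure of a strain with a defined DNA repair/cell cycle alteration.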

[14] = NCI Yeast Anticancer Drug Screen. Data for the mlh1 rad18 strain (AID 175); conditions: S. cerevisiae mlh1 rad18 strain growth inhibition, hits give high values
In short: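 Yeast w/ defined DNA-repair lesions; compound exposure; growth vs vehicle controls → % inhibition.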

[15] = NCI Yeast Anticancer Drug Screen. Data for the rad18 strain (AID 177); conditions: S. cerevisiae rad18 mutant growth inhibition, hits give high values
In short: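 Readout: growth inhibition vs vehicle controls. Cells: genetically altered yeast strain, DNA repair defect.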

[16] = NCI Yeast Anticancer Drug Screen. Data for the rad52 strain (AID 147);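 note: 0% = growth of vehicle-treated control cultures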; conditions: S. cerevisiae rad52 mutant growth inhibition, hits give high values
In short: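 Read-out: growth inhibition versus vehicle-treated controls. Cells were a DNA repair-deficient yeast strain treated with compounds.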

[17] = at 5.0 µM (retest, dose inferred, filed as 0.5)
[18] = at 50.0 µM (retest, dose inferred, filed as 5.0)

Measured: growth inhibition

CCN(CCCl)CCCCNc1c2ccccc2nc2ccc(OC)cc12
inactive: [1]; at 1.2 µM 3% | [1]; at 3.7 µM 8% | [1]; at 11.0 µM 32% | [2]; at 1.2 µM 18% | [2]; at 3.7 µM 39% | [2]; at 11.0 µM 63% | [3]; at 1.2 µM 9% | [3]; at 3.7 µM 14% | [3]; at 11.0 µM 42% | [4]; at 1.2 µM 38% | [4]; at 3.7 µM 64% | [4]; [17] 46% | [4]; [18] 46% | [5]; at 1.2 µM 9% | [5]; at 3.7 µM 18% | [5]; [17] 26% | [5]; at 11.0 µM 48% | [5]; [18] 26% | [6]; at 1.2 µM 4% | [6]; at 3.7 µM 17% | [7]; [17] 60% | [7]; [18] 60% | [8]; at 1.2 µM 8% | [8]; at 3.7 µM 33% | [8]; at 11.0 µM 57% | [9]; [17] 24% | [9]; [18] 24% | [10]; at 1.2 µM -21% | [10]; at 3.7 µM -14% | [10]; [17] -15% | [10]; at 11.0 µM 38% | [10]; [18] -15% | [10]; at 50.0 µM 60.9% | [11]; at 1.2 µM 4% | [11]; at 3.7 µM 13% | [11]; at 11.0 µM 38% | [12]; at 1.2 µM 4% | [12]; at 3.7 µM 16% | [12]; at 11.0 µM 51% | [13]; at 1.2 µM 46% | [13]; at 3.7 µM 69% | [14]; [17] 18% | [14]; [18] 18% | [14]; at 50.0 µM 69.5% | [15]; at 1.2 µM 66%
active: [1]; at 33.0 µM 74% | [1]; at 100.0 µM 95% | [2]; at 33.0 µM 77% | [2]; at 100.0 µM 90% | [3]; at 33.0 µM 86% | [3]; at 100.0 µM 97% | [4]; at 11.0 µM 84% | [4]; at 33.0 µM 91% | [4]; at 50.0 µM 85.8% | [4]; at 100.0 µM 95% | [5]; at 33.0 µM 94% | [5]; at 50.0 µM 74.2% | [5]; at 100.0 µM 97% | [6]; at 11.0 µM 80% | [6]; at 33.0 µM 95% | [6]; at 100.0 µM 98% | [7]; at 50.0 µM 72.1% | [8]; at 33.0 µM 78% | [8]; at 100.0 µM 95% | [9]; at 50.0 µM 77.9% | [10]; at 33.0 µM 82% | [10]; at 100.0 µM 94% | [11]; at 33.0 µM 82% | [11]; at 100.0 µM 95% | [12]; at 33.0 µM 70% | [12]; at 100.0 µM 96% | [13]; at 11.0 µM 82% | [13]; at 33.0 µM 90% | [13]; at 100.0 µM 96% | [15]; at 3.7 µM 80% | [15]; at 11.0 µM 90% | [15]; at 33.0 µM 94% | [15]; at 100.0 µM 95%

NNc1ccccc1Cl
inactive: [16]; at 1.2 µM 40% | [1]; at 1.2 µM 40% | [4]; at 1.2 µM 39% | [4]; [17] 21% | [5]; at 1.2 µM 19% | [5]; at 3.7 µM 68% | [5]; [17] -8% | [7]; [17] 11% | [8]; at 1.2 µM 60% | [9]; [17] 41% | [10]; at 1.2 µM 38% | [11]; at 1.2 µM 42% | [11]; at 3.7 µM 66% | [12]; at 1.2 µM 44% | [13]; at 1.2 µM 47% | [15]; at 1.2 µM 46%
active: [16]; at 3.7 µM 72% | [16]; at 11.0 µM 78% | [16]; at 33.0 µM 95% | [16]; at 100.0 µM 96% | [1]; at 3.7 µM 73% | [1]; at 11.0 µM 81% | [1]; at 33.0 µM 95% | [1]; at 100.0 µM 97% | [4]; at 3.7 µM 83% | [4]; at 11.0 µM 80% | [4]; at 33.0 µM 96% | [4]; [18] 97% | [4]; at 50.0 µM 89.2% | [4]; at 100.0 µM 97% | [5]; at 11.0 µM 84% | [5]; at 33.0 µM 97% | [5]; [18] 99% | [5]; at 50.0 µM 90.7% | [5]; at 100.0 µM 97% | [7]; [18] 96% | [7]; at 50.0 µM 92.3% | [8]; at 3.7 µM 93% | [8]; at 11.0 µM 96% | [8]; at 33.0 µM 97% | [8]; at 100.0 µM 98% | [9]; [18] 98% | [9]; at 50.0 µM 89.5% | [10]; at 3.7 µM 89% | [10]; [17] 86% | [10]; at 11.0 µM 93% | [10]; at 33.0 µM 97% | [10]; [18] 98% | [10]; at 50.0 µM 89.5% | [10]; at 100.0 µM 97% | [11]; at 11.0 µM 83% | [11]; at 33.0 µM 96% | [11]; at 100.0 µM 96% | [12]; at 3.7 µM 80% | [12]; at 11.0 µM 89% | [12]; at 33.0 µM 97% | [12]; at 100.0 µM 97% | [13]; at 3.7 µM 86% | [13]; at 11.0 µM 90% | [13]; at 33.0 µM 96% | [13]; at 100.0 µM 97% | [14]; [17] 82% | [14]; [18] 97% | [14]; at 50.0 µM 88.2% | [15]; at 3.7 µM 86% | [15]; at 11.0 µM 84% | [15]; at 33.0 µM 95% | [15]; at 100.0 µM 97%
